System: RIVA
Experiment: growth inhibition by drug plus 177Lu-lilotomab satetraxetan (1 - RLU/untreated control) (fraction); higher = stronger inhibition
Conditions: 177Lu-lilotomab satetraxetan 0.5 ug/ml
Description: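 RIVA (RI-1) ABC-DLBCL cells were pretreated or not for 18 h with 0.5 ug/ml 177Lu-lilotomab satetraxetan (600 MBq/mg), washed and seeded (3000 cells/well) on 384-well plates pre-printed with the Selleck Cambridge Cancer Compound library. Viability was read by RealTime-Glo luminescence on days 3-6 after seeding. Effect = 1 - RLU/mean RLU of the 48 untreated no-drug control wells per plate; Bliss score = (M-E)/(1-Fa).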

SMILES	growth inhibition by drug plus 177Lu-lilotomab satetraxetan (10 nM, time (day): 3)	growth inhibition by drug plus 177Lu-lilotomab satetraxetan (10 nM, time (day): 4)	growth inhibition by drug plus 177Lu-lilotomab satetraxetan (10 nM, time (day): 5)	growth inhibition by drug plus 177Lu-lilotomab satetraxetan (10 nM, time (day): 6)	growth inhibition by drug plus 177Lu-lilotomab satetraxetan (100 nM, time (day): 3)	growth inhibition by drug plus 177Lu-lilotomab satetraxetan (100 nM, time (day): 4)	growth inhibition by drug plus 177Lu-lilotomab satetraxetan (100 nM, time (day): 5)	growth inhibition by drug plus 177Lu-lilotomab satetraxetan (100 nM, time (day): 6)
C=C1C[C@@H]2[C@H](CC[C@]3(C)C(=O)CC[C@@H]23)[C@@]2(C)C=CC(=O)C=C12 [Exemestane]	0.609	0.639	0.647	0.653	0.483	0.528	0.533	0.543
CC(C)[C@]12O[C@H]1[C@@H]1O[C@]13[C@]1(O[C@H]1C[C@H]1C4=C(CC[C@@]13C)C(=O)OC4)[C@@H]2O [Triptolide]	0.648	0.885	0.928	0.948	0.941	0.967	0.979	0.984
CC1=C2C[C@H]3[C@@H](CC=C4C[C@@H](O)CC[C@@]43C)[C@@H]2CC[C@]12O[C@@H]1C[C@H](C)CN[C@H]1[C@H]2C [Cyclopamine]	0.301	0.397	0.41	0.418	0.454	0.57	0.559	0.53
CC(O)(CS(=O)(=O)c1ccc(F)cc1)C(=O)Nc1ccc(C#N)c(C(F)(F)F)c1 (stereo not given) [Bicalutamide (Casodex)]	0.401	0.506	0.542	0.556	0.351	0.443	0.458	0.432
O=C(Oc1ccc([N+](=O)[O-])cc1)N1CCC(C(O)(c2ccc3c(c2)OCO3)c2ccc3c(c2)OCO3)CC1	0.375	0.498	0.518	0.517	0.429	0.517	0.523	0.501

Reference: the supplement of paper PMC6897291
